Cav32 inh = inhibitors of human Cav3.2 T-type calcium channel. Cav3.2-expressing cells, Fluo-4 calcium fluorescence FDSS; stronger effect = lower value. B-score at 10 µM. actives 4% (n = 100,000);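 active means single-dose well whose peak fluorescence ratio is a statistical outlier from its plate by either plate-standardised score or position-corrected B-score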
Target sequence (O95180 whole entry, looked up): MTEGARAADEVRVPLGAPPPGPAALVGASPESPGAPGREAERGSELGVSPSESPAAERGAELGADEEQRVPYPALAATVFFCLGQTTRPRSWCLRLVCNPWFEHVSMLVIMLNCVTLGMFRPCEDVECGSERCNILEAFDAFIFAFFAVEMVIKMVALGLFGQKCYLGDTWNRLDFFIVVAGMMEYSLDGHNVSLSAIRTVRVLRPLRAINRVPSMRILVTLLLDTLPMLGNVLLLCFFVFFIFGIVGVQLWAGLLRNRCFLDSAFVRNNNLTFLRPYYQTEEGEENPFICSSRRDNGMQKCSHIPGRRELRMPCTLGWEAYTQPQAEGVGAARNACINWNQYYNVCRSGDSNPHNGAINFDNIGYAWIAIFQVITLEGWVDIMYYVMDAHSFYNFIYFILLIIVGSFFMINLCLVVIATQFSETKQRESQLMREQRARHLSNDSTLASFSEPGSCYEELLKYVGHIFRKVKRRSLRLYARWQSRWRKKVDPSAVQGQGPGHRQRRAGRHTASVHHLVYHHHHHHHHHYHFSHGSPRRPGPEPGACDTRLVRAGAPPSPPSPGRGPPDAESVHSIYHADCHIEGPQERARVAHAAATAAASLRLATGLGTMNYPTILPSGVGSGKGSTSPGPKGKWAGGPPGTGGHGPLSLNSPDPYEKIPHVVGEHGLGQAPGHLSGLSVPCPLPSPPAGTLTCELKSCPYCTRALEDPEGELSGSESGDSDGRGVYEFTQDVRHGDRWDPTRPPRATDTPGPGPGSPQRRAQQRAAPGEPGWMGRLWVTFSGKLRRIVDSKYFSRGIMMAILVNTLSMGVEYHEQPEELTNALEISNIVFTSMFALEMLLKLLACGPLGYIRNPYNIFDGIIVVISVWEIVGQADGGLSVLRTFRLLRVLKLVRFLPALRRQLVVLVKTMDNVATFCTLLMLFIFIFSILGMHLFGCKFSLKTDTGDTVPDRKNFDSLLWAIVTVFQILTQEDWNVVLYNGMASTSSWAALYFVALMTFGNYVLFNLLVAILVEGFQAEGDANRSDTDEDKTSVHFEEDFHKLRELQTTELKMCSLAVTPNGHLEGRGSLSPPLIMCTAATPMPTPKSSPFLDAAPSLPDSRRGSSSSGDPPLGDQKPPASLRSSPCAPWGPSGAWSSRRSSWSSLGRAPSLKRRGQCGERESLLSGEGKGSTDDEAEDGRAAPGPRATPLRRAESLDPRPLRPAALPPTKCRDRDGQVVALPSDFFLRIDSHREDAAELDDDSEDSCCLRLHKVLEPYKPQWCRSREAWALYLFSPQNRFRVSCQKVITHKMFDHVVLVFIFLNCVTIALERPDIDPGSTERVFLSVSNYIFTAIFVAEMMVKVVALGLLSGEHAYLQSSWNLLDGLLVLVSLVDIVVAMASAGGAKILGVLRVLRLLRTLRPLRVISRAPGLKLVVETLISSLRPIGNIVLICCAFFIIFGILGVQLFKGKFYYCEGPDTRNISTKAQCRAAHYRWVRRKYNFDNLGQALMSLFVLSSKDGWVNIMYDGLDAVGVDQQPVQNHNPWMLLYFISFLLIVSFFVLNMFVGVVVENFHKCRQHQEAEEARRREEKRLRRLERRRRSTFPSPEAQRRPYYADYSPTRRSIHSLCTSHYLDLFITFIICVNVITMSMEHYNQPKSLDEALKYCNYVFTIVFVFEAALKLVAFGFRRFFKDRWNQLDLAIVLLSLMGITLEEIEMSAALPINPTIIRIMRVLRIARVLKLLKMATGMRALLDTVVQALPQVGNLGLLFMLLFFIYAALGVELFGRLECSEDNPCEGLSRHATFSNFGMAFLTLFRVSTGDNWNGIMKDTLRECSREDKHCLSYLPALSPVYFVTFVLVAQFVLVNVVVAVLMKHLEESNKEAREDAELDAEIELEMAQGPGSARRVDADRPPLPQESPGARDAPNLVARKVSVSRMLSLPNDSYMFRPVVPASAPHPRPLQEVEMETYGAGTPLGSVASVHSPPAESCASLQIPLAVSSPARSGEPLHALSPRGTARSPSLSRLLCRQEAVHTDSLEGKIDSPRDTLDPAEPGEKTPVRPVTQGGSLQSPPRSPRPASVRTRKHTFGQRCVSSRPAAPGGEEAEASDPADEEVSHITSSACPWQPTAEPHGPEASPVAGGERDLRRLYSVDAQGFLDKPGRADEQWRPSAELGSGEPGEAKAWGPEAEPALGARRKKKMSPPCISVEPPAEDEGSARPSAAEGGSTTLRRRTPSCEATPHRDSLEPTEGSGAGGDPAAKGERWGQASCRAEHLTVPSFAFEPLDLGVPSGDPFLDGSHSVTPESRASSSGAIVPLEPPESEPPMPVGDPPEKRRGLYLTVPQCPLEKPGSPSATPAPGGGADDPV
PostGolgi yeast = growth inhibition of a yeast mutant, post-Golgi transport screen; post-Golgi transport phenotypic cell assay; actives 0.9% (n = 98,000); inhibition, % at 10 µM; AID 739;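 further: yeast cells grown in 1536-well plates; yeast grown about 18 h at 30C before absorbance read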
PostGolgi ctrl = inhibits growth of the yeast control strain; AID 738; efflux-deficient yeast background strain, growth absorbance A615, 16 h; actives 5% (n = 98,000); inhibition, % at 10 µM
PTK2B oligo ant = antagonists of human Pyk2 oligomerization | Q14289 | Q293 cells, Pyk2 FERM NanoBiT luminescence; stronger effect = lower value | z-score (the deposit names both 25 µM and 10 µM) | actives 0.83% (n = 99,000) | AID 1347419;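 active means Z-score of -3 or lower, scaled per plate to the spread of control and sample wells; inactive means z-score above -3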;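 further: negative z-score means lost luminescence so less FERM oligomerization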
* = called active by the depositor; nt = not tested or not shown. Rows were chosen to be rich in hits. Some 8% of all compounds tested hit in one or more screens of this group. Unless noted, no stated cut-off is given here; in the data, active means inhibition above about 30%; inactive means the rest.

SMILES | Cav32 inh | PostGolgi yeast | PostGolgi ctrl | PTK2B oligo ant
N#Cc1ccc(C(=O)Nc2cc(S(=O)(=O)N3CCCC3)ccc2OCC(F)(F)F)cc1 | nt | nt | nt | 0.89
O=C(CC(c1ccccc1)c1cc(Br)ccc1O)NCc1ccco1 (configuration not stated) | -9.9* | -5 | 5 | -2.4
CC(=O)Nc1ccc(Oc2cc(C#N)c(C#N)cc2N2CCCCCC2)cc1 | -3.8* | 8 | 17 | -1.9
O=C(NC1CCCCC1)C(c1ccco1)N(Cc1ccco1)C(=O)c1ccco1 (configuration not stated) | -0.18 | -18 | 15 | -0.25
CCCC(=O)Nn1cnc2c(c1=O)C1(CCCCC1)Cc1ccccc1-2 | -1.5 | -1 | 35* | -1
CC(C)CC(NC(=O)c1ccc(Cl)cc1)C(=O)OCC(=O)c1ccc2c(c1)NC(=O)CO2 (configuration not stated) | 0.92 | -14 | 32* | 2.1
Cn1c(=O)c2c(nc(N3CCc4ccccc4C3)n2Cc2ccccc2F)n(C)c1=O | -3.7 | 9 | 47* | -2.8
O=C(Nc1ccccc1N1CCN(C(=O)c2ccccc2)CC1)c1cc2ccccc2o1 | 0.85 | -4 | 36* | -2.9
CCC1CCCCN1C(=O)CSc1nnc(CNC(=O)COc2ccc(Cl)cc2)o1 (configuration not stated) | -0.93 | -3 | 4 | 2.2
O=C(NC(NC(=S)Nc1ccc(Cl)cc1Cl)C(Cl)(Cl)Cl)c1cccc([N+](=O)[O-])c1 (configuration not stated) | -4.9* | 4 | 9 | 0.76
O=C(N/N=C/c1ccc(F)cc1)c1sccc1OCc1ccc(F)cc1 | -0.011 | 6 | 34* | 0.26
Cc1ccc(Nc2nc(N)nc(CN3CCN(C)CC3)n2)cc1C | 0.096 | 0 | 7 | nt
O=C(NCCOC(=O)C1COc2ccccc2O1)c1cccnc1 (configuration not stated) | -0.17 | -6 | 0 | 1.1
COc1cc2c(cc1NC(=O)CN(C)Cc1nc3ccccc3c(=O)[nH]1)oc1ccccc12 | -0.15 | -6 | 59* | -3.4*
COc1cc(-c2nc3cnccn3c2Nc2ccc(C)cc2)ccc1O | -0.44 | -8 | 34* | -1.7
CCC(C)C(NC(=O)OCc1ccccc1)C(=O)OCN1C(=O)c2ccccc2C1=O (configuration not stated) | -5.1* | 24 | 1 | 0.95
COc1nc(NCc2ccco2)nc(N2CCC(C)CC2)n1 | nt | 16 | 8 | -0.45
Cc1cc(C)c(C)c(S(=O)(=O)N2CCN(CC(=O)c3c(N)n(Cc4ccccc4)c(=O)n(C)c3=O)CC2)c1C | nt | nt | nt | 0.71
N#CC1=C(N)C(C#N)(C#N)C(c2cccnc2)C2CCCC=C12 (configuration not stated) | -2.1 | 3 | 14 | nt
COc1ccc(-n2nc(C(=O)c3cccs3)cc(-c3nc4ccccc4[nH]3)c2=N)cc1 | nt | nt | nt | -3.3*
O=C(OCCN1CCN(c2ncc(C(F)(F)F)cc2Cl)CC1)c1ccc(F)cc1 | -0.068 | 6 | 11 | 0.04
CCc1nc2ccccc2c(C(=O)OCC(=O)Nc2cccc(S(=O)(=O)N3CCOCC3)c2)c1C | -1.4 | -4 | 3 | -4.7*
CC1(C)CC(=O)C(C=NCCN2CCN(CCCCS(=O)(=O)O)CC2)=C(O)C1 | -0.57 | 6 | 33* | 1.2
CC(Oc1ccccc1)C(=O)N1CCC2(CC1)Oc1ccc(F)cc1C(=O)C21CC(c2ccccc2)=NO1 (configuration not stated) | -4* | nt | nt | nt
O=S(=O)(Nc1ccc2c(c1)CCC2)c1cccs1 | -5.6* | -11 | 15 | -0.66
SMILES | Cav32 inh | PostGolgi yeast | PostGolgi ctrl | PTK2B oligo ant
COc1ccc(-c2cc(-c3ccc(F)cc3)nc(N3CCN(C)CC3)n2)cc1 | -0.0031 | 20 | 32* | 2
CSc1cccc(NC(=O)/C=C/c2ccc(Cl)cc2)c1 | -1.5 | -14 | 6 | -1.9
O=c1[nH]c2ccc(S(=O)(=O)N3CCN(c4ccccc4F)CC3)cc2s1 | 1.9 | -5 | 31* | -2.8
Cc1c(-c2ccccc2)oc2c(C(=O)N3CCN(c4ccccc4F)CC3)cccc2c1=O | nt | nt | nt | -0.98
COC(=O)C1=C(C)NC2=C(C(=O)CCC2)C1c1cn(Cc2ccc(Br)cc2)nc1-c1ccccc1 (configuration not stated) | -7.3* | -7 | 3 | -2.3
CCOC(=O)C1=NN(N=O)C2(CC(=O)N(c3cc(C)cc(C)c3)C2=O)C1 (configuration not stated) | nt | -3 | 20 | 0.47
CC(C)C(=O)N1CCN(c2ccccc2NC(=O)Cc2ccc(Cl)cc2)CC1 | -5* | 6 | 16 | -0.41
COCCCNC(=O)c1ccc2c(c1)OCO2 | nt | -5 | -8 | 1.2
CCn1c(SC)nnc1-c1sc2cc(Cl)ccc2c1Cl | -3.9 | -3 | 70* | 0.67
O=P(Cc1ccccn1)(c1ccccc1)c1ccccc1 | -5 | 8 | -5 | 1.7
CN(c1ccccc1)c1nc(N2CCCC2)nc(-n2ccnc2)n1 | -2.8 | 105* | 91* | -1.1
Cc1scc(C(=O)NNC(=S)NCC2CCCO2)c1C (configuration not stated) | 0.55 | -1 | -3 | 0.24
CCC(=O)N1CCN(c2ccc(Cl)cc2NC(=O)c2ccc(Br)o2)CC1 | -2.2 | nt | nt | 0.69
CCC(=O)Nc1ccc(NC(=O)C23CC4CC(CC(C4)C2)C3)cn1 | 0.47 | 1 | 4 | 0.58
CC1CC(C)CN(S(=O)(=O)c2ccc(NC(=O)C3COc4ccccc4O3)cc2)C1 (configuration not stated) | -4.1 | 3 | 38* | nt
CCOc1ccc(N(CC(=O)Nc2nccs2)S(=O)(=O)c2c(C)noc2C)cc1 | -0.13 | -6 | 13 | nt
CC(C)C(=O)NC(Nc1cccc2cccnc12)C(Cl)(Cl)Cl (configuration not stated) | -5.1* | 15 | 7 | -0.84
COc1ccc(S(=O)(=O)N2CCCN(Cc3cccc(F)c3)CC2)cc1 | 0.27 | 2 | 45* | -0.45
O=C(CSc1ncc(C(F)(F)F)cc1Cl)N1CCN(S(=O)(=O)c2ccccc2)CC1 | -4.1* | -4 | 15 | -1.1
Cn1cc(/C=N/n2cnc3scc(-c4ccccc4)c3c2=O)c2ccccc21 | -4* | -5 | 19 | -0.57
O=C(NCc1nnc(SCC(=O)N2CCC(Cc3ccccc3)CC2)o1)c1ccccc1F | -1.8 | -2 | 25 | nt
CCc1nc(SCC(=O)NCC2CCCO2)c2oc3ccccc3c2n1 (configuration not stated) | 1.4 | -3 | -2 | 0.15
COc1ccc([N+](=O)[O-])cc1NC1CCCCC1 | -5* | -2 | 12 | 0.52
O=C(c1cccs1)N1CCN=C1SCc1cccnc1 | 1.6 | 6 | 31* | 0.21
O=S(=O)(c1ccc(Br)s1)n1cccn1 | 0.74 | -7 | 8 | 0.08
SMILES | Cav32 inh | PostGolgi yeast | PostGolgi ctrl | PTK2B oligo ant
Cc1cc2c(n1-c1ccc(Cl)cc1)CC(C)(C)CC2=O | -0.75 | 4 | 36* | 0.47
COCCn1nnnc1C(C(C)C)N(Cc1cccnc1)Cc1ccccc1Cl (configuration not stated) | -0.47 | 1 | 38* | -0.56
O=C(NCCC(c1ccccc1)c1ccccc1)c1ccc(Br)o1 | -6.5* | -4 | 29 | -0.92
COc1ccc(-c2nnc(SCC(=O)NCc3cccs3)n2C(C)C)cc1 | 1.8 | -2 | 14 | 0.77
O=C(CSc1ccc(Cl)cc1)N1CCN(c2c(Cl)cccc2[N+](=O)[O-])CC1 | -2.9 | 41* | 29 | -1.4
COc1ccc(C2OC(=O)CC2C(=O)NC2CCCCCC2)cc1OC (configuration not stated) | 0.68 | -14 | 2 | 0.7
Cc1nc(NCCCN2CCOCC2)c2oc3ccccc3c2n1 | 1.1 | 7 | 10 | 1.1
